Results taken from publication PMC12820563, “FoxP3 forms a head-to-head dimer in vivo and stabilizes its multimerization on adjacent microsatellites”.
Over roughly 16,000 sequences, “rpm ratio (pull-down/input)” has its median near 0.5; the highest 2% begin near 5.5. The sample as a whole holds a higher share of the highest values than the screen did.

Molecular target: T1, MBP-FoxP3dN (Mus musculus, UniProt Q99JB6 188-423)
T1 sequence: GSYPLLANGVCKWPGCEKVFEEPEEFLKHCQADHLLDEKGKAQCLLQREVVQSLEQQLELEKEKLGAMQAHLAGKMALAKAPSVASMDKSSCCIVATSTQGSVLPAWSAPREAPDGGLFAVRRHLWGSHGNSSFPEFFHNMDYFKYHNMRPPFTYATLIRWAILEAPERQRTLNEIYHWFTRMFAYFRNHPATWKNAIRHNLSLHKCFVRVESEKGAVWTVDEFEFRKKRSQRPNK
Assay: PD-seq (MBP pull-down with sequencing); 20 mM Tris-HCl pH 7.5, 100 mM NaCl, 1.5 mM MgCl2, 0.4 uM protein, 0.1 uM dsDNA library, 30 min, room temperature, amylose pull-down; high values mean tight binding
Details: protein: recombinant; tags: His6-MBP; chain copies: 2; dsDNA, one strand shown
Summary of the method: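 A fragment of mouse FoxP3 or FoxP1 without its N-terminus, carrying a His6-MBP tag and produced in E. coli, was combined at 0.4 µM with a 0.1 µM degenerate double-stranded DNA library filled in with Klenow. The mixture sat for 30 min at room temperature in Tris pH 7.5 buffer containing NaCl and MgCl2. Protein–DNA complexes were captured on amylose resin, washed three times, and the DNA was freed with proteinase K, barcoded by PCR and sequenced on Illumina. Binding is expressed as reads-per-million enrichment of pull-down over input, with replicates pooled.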

Sequence	binding signal
GATGATTGTTCTCCCAGCTGATGAATTAGCTGGCTCGAGTAAACAAATTTTCCTAATCTTTCTGTTCAAGCGCCATCTAC	0.476 RPM ratio (pull-down/input)
GATGATTGTTCTCCCAGCTGATGAATTGTTCACGTCGAGTAAACAAATTTTCCTAATCTTTCTGTTCAAGCGCCATCTAC	0.396 RPM ratio (pull-down/input)
GATGATTGTTCTCCCAGCTGATGAATTTGTGTACTCGAGTAAACAAATTTTCCTAATCTTTCTGTTCAAGCGCCATCTAC	6.72 RPM ratio (pull-down/input)
GATGATTGTTCTCCCAGCTGATGAATTTGCTTGTTCGAGTAAACAAATTTTCCTAATCTTTCTGTTCAAGCGCCATCTAC	6.99 RPM ratio (pull-down/input)
GATGATTGTTCTCCCAGCTGATGAATTGTATGTGTCGAGTAAACAAATTTTCCTAATCTTTCTGTTCAAGCGCCATCTAC	3.75 RPM ratio (pull-down/input)
GATGATTGTTCTCCCAGCTGATGAATTTTGTTATTCGAGTAAACAAATTTTCCTAATCTTTCTGTTCAAGCGCCATCTAC	7.33 RPM ratio (pull-down/input)
GATGATTGTTCTCCCAGCTGATGAATTGCCACACTCGAGTAAACAAATTTTCCTAATCTTTCTGTTCAAGCGCCATCTAC	1.52 RPM ratio (pull-down/input)
GATGATTGTTCTCCCAGCTGATGAATTGCGCCTGTCGAGTAAACAAATTTTCCTAATCTTTCTGTTCAAGCGCCATCTAC	6.14 RPM ratio (pull-down/input)
GATGATTGTTCTCCCAGCTGATGAATTTTATTTATCGAGTAAACAAATTTTCCTAATCTTTCTGTTCAAGCGCCATCTAC	6.95 RPM ratio (pull-down/input)
GATGATTGTTCTCCCAGCTGATGAATTGTTTGTATCGAGTAAACAAATTTTCCTAATCTTTCTGTTCAAGCGCCATCTAC	7.73 RPM ratio (pull-down/input)
GATGATTGTTCTCCCAGCTGATGAATTCCTCGCATCGAGTAAACAAATTTTCCTAATCTTTCTGTTCAAGCGCCATCTAC	0.768 RPM ratio (pull-down/input)
GATGATTGTTCTCCCAGCTGATGAATTTCGCCACTCGAGTAAACAAATTTTCCTAATCTTTCTGTTCAAGCGCCATCTAC	5.74 RPM ratio (pull-down/input)
GATGATTGTTCTCCCAGCTGATGAATTAAGCCTCTCGAGTAAACAAATTTTCCTAATCTTTCTGTTCAAGCGCCATCTAC	5.69 RPM ratio (pull-down/input)
GATGATTGTTCTCCCAGCTGATGAATTTTTGCATTCGAGTAAACAAATTTTCCTAATCTTTCTGTTCAAGCGCCATCTAC	6.58 RPM ratio (pull-down/input)
GATGATTGTTCTCCCAGCTGATGAATTTGCCCACTCGAGTAAACAAATTTTCCTAATCTTTCTGTTCAAGCGCCATCTAC	0.555 RPM ratio (pull-down/input)
GATGATTGTTCTCCCAGCTGATGAATTGCCTTTGTCGAGTAAACAAATTTTCCTAATCTTTCTGTTCAAGCGCCATCTAC	0.946 RPM ratio (pull-down/input)
GATGATTGTTCTCCCAGCTGATGAATTTGTATTATCGAGTAAACAAATTTTCCTAATCTTTCTGTTCAAGCGCCATCTAC	5.3 RPM ratio (pull-down/input)
GATGATTGTTCTCCCAGCTGATGAATTCGCCATGTCGAGTAAACAAATTTTCCTAATCTTTCTGTTCAAGCGCCATCTAC	0.854 RPM ratio (pull-down/input)
GATGATTGTTCTCCCAGCTGATGAATTTAGAGACTCGAGTAAACAAATTTTCCTAATCTTTCTGTTCAAGCGCCATCTAC	0.585 RPM ratio (pull-down/input)
GATGATTGTTCTCCCAGCTGATGAATTTTATGTGTCGAGTAAACAAATTTTCCTAATCTTTCTGTTCAAGCGCCATCTAC	2.49 RPM ratio (pull-down/input)
GATGATTGTTCTCCCAGCTGATGAATTCGTGGCATCGAGTAAACAAATTTTCCTAATCTTTCTGTTCAAGCGCCATCTAC	1.13 RPM ratio (pull-down/input)

Sequence	binding signal
GATGATTGTTCTCCCAGCTGATGAATTTTGCGTATCGAGTAAACAAATTTTCCTAATCTTTCTGTTCAAGCGCCATCTAC	3.74 RPM ratio (pull-down/input)
GATGATTGTTCTCCCAGCTGATGAATTTGTTGGCTCGAGTAAACAAATTTTCCTAATCTTTCTGTTCAAGCGCCATCTAC	7 RPM ratio (pull-down/input)
GATGATTGTTCTCCCAGCTGATGAATTTCACGAATCGAGTAAACAAATTTTCCTAATCTTTCTGTTCAAGCGCCATCTAC	0.212 RPM ratio (pull-down/input)
GATGATTGTTCTCCCAGCTGATGAATTATGGCTCTCGAGTAAACAAATTTTCCTAATCTTTCTGTTCAAGCGCCATCTAC	0.643 RPM ratio (pull-down/input)
GATGATTGTTCTCCCAGCTGATGAATTTTTTTGCTCGAGTAAACAAATTTTCCTAATCTTTCTGTTCAAGCGCCATCTAC	0.366 RPM ratio (pull-down/input)
GATGATTGTTCTCCCAGCTGATGAATTTGAGTTTTCGAGTAAACAAATTTTCCTAATCTTTCTGTTCAAGCGCCATCTAC	0.885 RPM ratio (pull-down/input)
GATGATTGTTCTCCCAGCTGATGAATTTCGTGAATCGAGTAAACAAATTTTCCTAATCTTTCTGTTCAAGCGCCATCTAC	0.281 RPM ratio (pull-down/input)
GATGATTGTTCTCCCAGCTGATGAATTGATTGTCTCGAGTAAACAAATTTTCCTAATCTTTCTGTTCAAGCGCCATCTAC	2.86 RPM ratio (pull-down/input)
GATGATTGTTCTCCCAGCTGATGAATTGGACCATTCGAGTAAACAAATTTTCCTAATCTTTCTGTTCAAGCGCCATCTAC	0.374 RPM ratio (pull-down/input)
GATGATTGTTCTCCCAGCTGATGAATTTACAGGATCGAGTAAACAAATTTTCCTAATCTTTCTGTTCAAGCGCCATCTAC	0.329 RPM ratio (pull-down/input)
GATGATTGTTCTCCCAGCTGATGAATTTTCTGTGTCGAGTAAACAAATTTTCCTAATCTTTCTGTTCAAGCGCCATCTAC	0.415 RPM ratio (pull-down/input)
GATGATTGTTCTCCCAGCTGATGAATTGCTTTACTCGAGTAAACAAATTTTCCTAATCTTTCTGTTCAAGCGCCATCTAC	1.22 RPM ratio (pull-down/input)
GATGATTGTTCTCCCAGCTGATGAATTTTGCCACTCGAGTAAACAAATTTTCCTAATCTTTCTGTTCAAGCGCCATCTAC	5.96 RPM ratio (pull-down/input)
GATGATTGTTCTCCCAGCTGATGAATTCCATAGATCGAGTAAACAAATTTTCCTAATCTTTCTGTTCAAGCGCCATCTAC	0.239 RPM ratio (pull-down/input)
GATGATTGTTCTCCCAGCTGATGAATTCGTTTTGTCGAGTAAACAAATTTTCCTAATCTTTCTGTTCAAGCGCCATCTAC	3.54 RPM ratio (pull-down/input)
GATGATTGTTCTCCCAGCTGATGAATTTCTTAGGTCGAGTAAACAAATTTTCCTAATCTTTCTGTTCAAGCGCCATCTAC	0.273 RPM ratio (pull-down/input)
GATGATTGTTCTCCCAGCTGATGAATTATTTGTCTCGAGTAAACAAATTTTCCTAATCTTTCTGTTCAAGCGCCATCTAC	2.46 RPM ratio (pull-down/input)
GATGATTGTTCTCCCAGCTGATGAATTAAGTGAATCGAGTAAACAAATTTTCCTAATCTTTCTGTTCAAGCGCCATCTAC	0.328 RPM ratio (pull-down/input)
GATGATTGTTCTCCCAGCTGATGAATTTGTGTGGTCGAGTAAACAAATTTTCCTAATCTTTCTGTTCAAGCGCCATCTAC	5.5 RPM ratio (pull-down/input)
GATGATTGTTCTCCCAGCTGATGAATTTGGTGAGTCGAGTAAACAAATTTTCCTAATCTTTCTGTTCAAGCGCCATCTAC	0.814 RPM ratio (pull-down/input)
GATGATTGTTCTCCCAGCTGATGAATTTAAAGACTCGAGTAAACAAATTTTCCTAATCTTTCTGTTCAAGCGCCATCTAC	0.245 RPM ratio (pull-down/input)

Sequence	binding signal
GATGATTGTTCTCCCAGCTGATGAATTCAACAACTCGAGTAAACAAATTTTCCTAATCTTTCTGTTCAAGCGCCATCTAC	0.576 RPM ratio (pull-down/input)
GATGATTGTTCTCCCAGCTGATGAATTTGTAATCTCGAGTAAACAAATTTTCCTAATCTTTCTGTTCAAGCGCCATCTAC	3.82 RPM ratio (pull-down/input)
GATGATTGTTCTCCCAGCTGATGAATTTTGATATTCGAGTAAACAAATTTTCCTAATCTTTCTGTTCAAGCGCCATCTAC	3.34 RPM ratio (pull-down/input)
GATGATTGTTCTCCCAGCTGATGAATTATGCATTTCGAGTAAACAAATTTTCCTAATCTTTCTGTTCAAGCGCCATCTAC	7.25 RPM ratio (pull-down/input)
GATGATTGTTCTCCCAGCTGATGAATTCCCTCATTCGAGTAAACAAATTTTCCTAATCTTTCTGTTCAAGCGCCATCTAC	0.325 RPM ratio (pull-down/input)
GATGATTGTTCTCCCAGCTGATGAATTTGGGTGGTCGAGTAAACAAATTTTCCTAATCTTTCTGTTCAAGCGCCATCTAC	0.682 RPM ratio (pull-down/input)
GATGATTGTTCTCCCAGCTGATGAATTGTTTTGATCGAGTAAACAAATTTTCCTAATCTTTCTGTTCAAGCGCCATCTAC	4.03 RPM ratio (pull-down/input)
GATGATTGTTCTCCCAGCTGATGAATTGGATCGTTCGAGTAAACAAATTTTCCTAATCTTTCTGTTCAAGCGCCATCTAC	0.402 RPM ratio (pull-down/input)
GATGATTGTTCTCCCAGCTGATGAATTTGGTTAGTCGAGTAAACAAATTTTCCTAATCTTTCTGTTCAAGCGCCATCTAC	2.03 RPM ratio (pull-down/input)
GATGATTGTTCTCCCAGCTGATGAATTGCCATTTTCGAGTAAACAAATTTTCCTAATCTTTCTGTTCAAGCGCCATCTAC	1.02 RPM ratio (pull-down/input)
GATGATTGTTCTCCCAGCTGATGAATTAGTTAGTTCGAGTAAACAAATTTTCCTAATCTTTCTGTTCAAGCGCCATCTAC	4.22 RPM ratio (pull-down/input)
GATGATTGTTCTCCCAGCTGATGAATTGATCTAATCGAGTAAACAAATTTTCCTAATCTTTCTGTTCAAGCGCCATCTAC	0.356 RPM ratio (pull-down/input)
GATGATTGTTCTCCCAGCTGATGAATTCTTCGACTCGAGTAAACAAATTTTCCTAATCTTTCTGTTCAAGCGCCATCTAC	0.239 RPM ratio (pull-down/input)
GATGATTGTTCTCCCAGCTGATGAATTGTGTGTATCGAGTAAACAAATTTTCCTAATCTTTCTGTTCAAGCGCCATCTAC	6.39 RPM ratio (pull-down/input)
GATGATTGTTCTCCCAGCTGATGAATTACGCCTCTCGAGTAAACAAATTTTCCTAATCTTTCTGTTCAAGCGCCATCTAC	5.99 RPM ratio (pull-down/input)
GATGATTGTTCTCCCAGCTGATGAATTCCCCATGTCGAGTAAACAAATTTTCCTAATCTTTCTGTTCAAGCGCCATCTAC	0.259 RPM ratio (pull-down/input)
GATGATTGTTCTCCCAGCTGATGAATTCGACAGGTCGAGTAAACAAATTTTCCTAATCTTTCTGTTCAAGCGCCATCTAC	0.284 RPM ratio (pull-down/input)
GATGATTGTTCTCCCAGCTGATGAATTAAGCTGTTCGAGTAAACAAATTTTCCTAATCTTTCTGTTCAAGCGCCATCTAC	1.12 RPM ratio (pull-down/input)
GATGATTGTTCTCCCAGCTGATGAATTTGTTCTTTCGAGTAAACAAATTTTCCTAATCTTTCTGTTCAAGCGCCATCTAC	2.28 RPM ratio (pull-down/input)
GATGATTGTTCTCCCAGCTGATGAATTTTGCTACTCGAGTAAACAAATTTTCCTAATCTTTCTGTTCAAGCGCCATCTAC	2.59 RPM ratio (pull-down/input)
GATGATTGTTCTCCCAGCTGATGAATTCCTACGGTCGAGTAAACAAATTTTCCTAATCTTTCTGTTCAAGCGCCATCTAC	0.213 RPM ratio (pull-down/input)
